Source: PubChem BioAssay (NCATS)
Records with an inconclusive call do not appear. Values without a mark were called inactive. Activity calls are given as the source filed them. Calls come from the whole dose curve; as a rule, active = well fitted inhibition curve with a large enough effect; inconclusive = small, poorly fitted or top-dose-only effect; inactive = flat fitted curve, though single readings scatter.

target: Voltage-gated inwardly rectifying potassium channel KCNH2 (Homo sapiens) (UniProt Q12809); experiment: qHTS Assay for Small Molecule Inhibitors of the Human hERG Channel Activity (AID 588834); conditions: U2OS BacMam hERG, FluxOR thallium flux fluorescence; series mostly up to 46.1 µM; activity change, negative = inhibition: at the top concentration;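 note: lower thallium flux fluorescence means stronger hERG block; nearly all actives have a fitted effect of over 50% in size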;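 for activity change, negative = inhibition: U2OS cells transduced with hERG by BacMam; top concentration of the series differs between compounds; % is set by controls: 0 for no effect and ±100 for the full control effect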
Sequence (Q12809 whole entry, looked up): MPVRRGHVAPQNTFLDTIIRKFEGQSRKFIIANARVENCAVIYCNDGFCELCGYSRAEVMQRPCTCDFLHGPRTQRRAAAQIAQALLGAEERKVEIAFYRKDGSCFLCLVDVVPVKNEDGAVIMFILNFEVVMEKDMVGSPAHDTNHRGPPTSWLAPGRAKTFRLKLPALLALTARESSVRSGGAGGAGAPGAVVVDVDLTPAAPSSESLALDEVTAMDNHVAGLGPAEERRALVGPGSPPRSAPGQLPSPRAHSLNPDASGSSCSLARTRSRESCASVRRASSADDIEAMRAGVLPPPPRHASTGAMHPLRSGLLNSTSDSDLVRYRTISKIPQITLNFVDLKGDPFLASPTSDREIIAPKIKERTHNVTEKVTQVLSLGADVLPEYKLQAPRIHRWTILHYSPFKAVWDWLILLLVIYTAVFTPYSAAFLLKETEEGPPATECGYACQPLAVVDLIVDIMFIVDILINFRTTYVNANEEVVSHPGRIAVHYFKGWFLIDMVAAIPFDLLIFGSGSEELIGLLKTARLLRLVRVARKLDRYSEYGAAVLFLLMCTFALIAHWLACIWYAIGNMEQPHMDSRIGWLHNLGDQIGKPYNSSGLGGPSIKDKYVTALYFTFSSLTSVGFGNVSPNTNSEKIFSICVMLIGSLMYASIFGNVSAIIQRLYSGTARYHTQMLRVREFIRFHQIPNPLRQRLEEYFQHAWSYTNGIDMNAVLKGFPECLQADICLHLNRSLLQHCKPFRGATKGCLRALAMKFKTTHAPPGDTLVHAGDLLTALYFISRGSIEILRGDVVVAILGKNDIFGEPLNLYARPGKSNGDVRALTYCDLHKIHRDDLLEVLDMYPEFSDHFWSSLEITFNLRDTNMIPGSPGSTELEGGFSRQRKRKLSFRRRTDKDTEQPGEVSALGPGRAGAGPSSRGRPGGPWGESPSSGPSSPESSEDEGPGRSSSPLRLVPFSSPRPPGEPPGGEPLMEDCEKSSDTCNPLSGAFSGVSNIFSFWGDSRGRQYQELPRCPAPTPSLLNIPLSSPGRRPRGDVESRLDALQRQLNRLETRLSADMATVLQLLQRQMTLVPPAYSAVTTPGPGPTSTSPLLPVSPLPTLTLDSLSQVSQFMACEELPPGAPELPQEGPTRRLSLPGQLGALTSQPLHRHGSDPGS
Summary of the method: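 Cells were infected with hERG-BacMam virus for 4 hrs at room temperature, grown overnight, then seeded at 2000/well. After dye loading and roughly 10 min compound treatment, thallium influx was triggered and fluorescence recorded.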
Potency is the fitted concentration of half-maximal effect.

Structure (SMILES) | activity change, negative = inhibition [%] | Potency
O=C(O)CC[N+](=O)[O-] | 8.93 | 
NC(N)=NOCCC(N)C(=O)O (centres undefined) | 9.86 | 
NC1CCc2cc(O)c(O)cc2C1 (centres undefined) | -3.56 | 
CC(Cc1ccc(O)cc1)NCC(O)c1cc(O)cc(O)c1 (centres undefined) |  | inactive
Cc1c(C(=O)c2cccc3ccccc23)c2cccc3c2n1[C@H](CN1CCOCC1)CO3 |  | 6.31 µM (active)
CC(C)Oc1cccnc1N(C)C1CCN(Cc2ccccc2)CC1 |  | 6.31 µM (active)
Cn1cnc(CCN)c1 | -2.11 | 
c1ccc(CCCN2CCN(CCOC(c3ccccc3)c3ccccc3)CC2)cc1 |  | 0.501 µM (active)
NC(CP(=O)(O)O)C(=O)O (centres undefined) | 21.6 | 
NC(CCP(=O)(O)O)C(=O)O (centres undefined) | 5.47 | 
NCCc1c[nH]c2ccc(O)cc12 | -9.9 | 
CNCCc1ccc(O)c(O)c1 | -12.7 | 
CNCCc1c[nH]c2ccc(O)cc12 | 12.9 | 
O=C(O)Cc1cnc[nH]1 | 10.9 | 
COc1ccc2c(c[n+](C)c3c4cc5c(cc4ccc23)OCO5)c1OC | -8.11 | 
CCCN1CCO[C@@H]2c3cc(O)ccc3OC[C@H]21 |  | inactive
Cc1nc(-c2ccc(-c3ccc(C(=O)N4CCc5cc6c(cc54)C4(CCN(C)CC4)CO6)cc3)c(C)c2)no1 |  | 7.94 µM (active)
c1ccc2sc(C3(N4CCCCC4)CCCCC3)cc2c1 |  | 2.82 µM (active)
C[C@@H]1O[C@H](C[N+](C)(C)C)C[C@H]1O | -1.44 | 
CC[C@@]1(O)C(=O)OCc2c1cc1n(c2=O)Cc2cc3ccccc3nc2-1 | -1.43 | 
C[C@]12CCC3C(CC[C@H]4C[C@H](O)CC[C@]34C)C1CC[C@@H]2C(=O)CO (some centres undefined) | 14.7 | 
S=C(NC1CCCCC1)N1CCC(c2cnc[nH]2)CC1 | -25.4 | 
C[N+]1(C)C2CCC1CC(OC(=O)C(CO)c1ccccc1)C2 (centres undefined) |  | inactive
NCc1cc(=O)[nH]o1 | 2.67 | 
O=C1CCCN1CC#CCN1CCCC1 | -2.36 | 
COc1cc(C(O)CN)ccc1O (centres undefined) | 5.74 | 
CC(=O)NCCc1c[nH]c2ccccc12 | 16.2 | 

target: Luciferin 4-monooxygenase (Photinus pyralis) (UniProt P08659); experiment: Biochemical firefly luciferase enzyme assay for NPC (AID 624030); note: nearly all actives have a fitted effect of over 70% in size;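 for activity change, negative = inhibition: purified P. pyralis luciferase at 10 nM with luciferin and ATP substrate; 0% = DMSO and -100% = full luciferase inhibition by PTC124 control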; conditions: purified P. pyralis luciferase, luminescence, 5 min; series mostly up to 58.6 µM; activity change, negative = inhibition: at the top concentration
Sequence (P08659 whole entry, looked up): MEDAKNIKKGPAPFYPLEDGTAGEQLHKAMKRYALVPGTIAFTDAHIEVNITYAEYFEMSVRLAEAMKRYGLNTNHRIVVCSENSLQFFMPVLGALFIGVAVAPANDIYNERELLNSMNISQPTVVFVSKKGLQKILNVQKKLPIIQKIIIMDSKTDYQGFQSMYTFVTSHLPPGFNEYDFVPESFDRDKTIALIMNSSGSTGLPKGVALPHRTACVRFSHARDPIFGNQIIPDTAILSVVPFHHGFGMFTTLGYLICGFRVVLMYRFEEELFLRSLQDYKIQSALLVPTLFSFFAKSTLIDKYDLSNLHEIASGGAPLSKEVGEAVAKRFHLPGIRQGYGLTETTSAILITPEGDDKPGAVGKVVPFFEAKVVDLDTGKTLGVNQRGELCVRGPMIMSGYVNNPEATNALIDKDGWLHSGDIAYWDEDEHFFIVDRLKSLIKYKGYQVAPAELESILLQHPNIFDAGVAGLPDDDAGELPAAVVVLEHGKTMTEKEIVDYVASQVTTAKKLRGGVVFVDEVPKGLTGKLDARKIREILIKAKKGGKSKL
Summary of the method: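 Counter-screen for direct inhibition of the luciferase enzyme by approved-drug library compounds, run at 10 nM enzyme in 50 mM Tris acetate (final). Luminescence was read within 5 min of enzyme-buffer addition and normalized to PTC124 versus DMSO (0%).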

Structure (SMILES) | Potency | activity change, negative = inhibition
S=C(SSC(=S)N1CCCCC1)N1CCCCC1 | 8.09 µM (active) | 
COc1cc([C@@H]2c3cc4c(cc3[C@@H](O)C3COC(=O)C32)OCO4)cc(OC)c1O (some centres undefined) |  | -7.13%
CCC1(CCC(C)C)C(=O)NC(=O)NC1=O |  | 0.473% [at 123 µM]
O=C(O)c1ccccc1O | inactive | 
CC(C)(C)NC[C@H](O)c1ccc(O)cc1Cl |  | -1.11%
CC(C)NCC(O)c1ccc([N+](=O)[O-])cc1 (centres undefined) |  | -2.03%
C#CC1(O)CCC2C3CCC4=CC(=O)CCC4(C)C3CCC21C (centres undefined) |  | 0.333%
C[C@@H]1[C@H](O)[C@@H](C)C=CC=CCCC=CC=CC=CC=C[C@H](O[C@H]2O[C@@H](C)[C@H](O)[C@@H](N)[C@@H]2O)CC2O[C@](O)(C[C@@H](O)[C@H](O)CC[C@@H](O)C[C@@H](O)C[C@@H](O)CC(=O)O[C@H]1C)C[C@H](O)[C@H]2C(=O)O |  | -1.98%
Cc1ccc(Cl)c(O)c1 |  | 6.44%
C[C@]12CC[C@@H]3[C@@H](CCC4=CC(=O)CC[C@@H]43)[C@@H]1CC[C@@H]2OC(=O)CCc1ccccc1 |  | 1.09%
CC(O)CN1CCN(CC(=O)[O-])CCN(CC(=O)[O-])CCN(CC(=O)[O-])CC1.[Gd+3] (centres undefined) | inactive | 
CC(=O)OCC1=C(C(=O)O)N2C(=O)[C@@H](N)[C@@H]2SC1 |  | -3.34% [at 24.9 µM]
